What is called inhibition is the change of the read-out against control, counted positive when it falls.

Test [1] in a line: inhibitors of mutant huntingtin aggregation, primary screen, imaging, exon1htt(103Q)mCFP cells, high-content imaging (AID 483;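 active = visual image review flags a hit and inhibition of aggregation exceeds 20%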;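 also: compound exposure lasted 3 days before fixation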;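 as to nuclei count: percent of the per-plate median nuclei count of sample wells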). To be noted: exon1htt(103Q)mCFP cell line, aggregate imaging, at 2 µM; inhibition of aggregation: stronger effect = higher value; nuclei count: measured here: cell count, toxicity.
Test [2] in a line: inhibitors of E-selectin induction by TNFa, primary screen, imaging, HUVEC, immunofluorescence, MLSMR starter and 10KST1 sets (AID 487;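 active = visually confirmed hit in the image check and inhibition above 20%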;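 as to inhibition: signal is fraction of cell area covered by stained E-selectin grains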;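 as to nuclei count: 100% = median nuclei count of all wells on the same plate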). To be noted: HUVEC TNFalpha-induced E-selectin immunofluorescence imaging, at 2 µM; inhibition: stronger effect = higher value; nuclei count: measured here: cell number, toxicity.
Test [3] is described as follows: DUSP6 inhibitors restoring Erk phosphorylation by chemical complementation, primary imaging in DUSP6-transfected HeLa (AID 609;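 active = compounds giving at least 50% inhibition in the cell-based MKP-3 phosphatase rescue imaging test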;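 as to inhibition: phospho-Erk level distribution per well compared with pooled transfected vehicle control wells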). To be noted: HeLa MKP-3 transfected, phospho-Erk imaging KS statistic, at 10 µM, cells stimulated with TPA for 15 min.
The target of test [4] is Dual specificity protein phosphatase 6 (Homo sapiens) (UniProt Q16828). The description is as above. To be noted: HeLa MKP-3 transfected, phospho-Erk imaging KS statistic; at 10 µM; stronger effect = higher value; cells stimulated with TPA for 15 min.
In test [5] the target is Voltage-gated potassium channel subunit beta-2 (Rattus norvegicus) (UniProt P62483). Nature of the test: KvBeta enzyme negative modulators, primary screen, biochemical, NADPH fluorescence (AID 622;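 active = fluorescence slope higher than the sample average by over 3 SD, cut at about -0.22 in these data, passing the limit was not always enough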;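 also: slope of raw intensity against log time taken from 70 to 1610 s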). To be noted: recombinant KvBeta, 4-cyanobenzaldehyde reduction, at 10 µM, stronger effect = higher value.
The target is the same in test [6]. Nature of the test: KvBeta positive modulators, primary screen, biochemical, NADPH fluorescence (AID 623;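 active = NADPH fluorescence slope more negative than the mean of all samples by about 3 SD, 99.7% confidence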;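 also: fluorescence intensity change per second fitted from 20 to 320 s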). To be noted: Recombinant KvBeta, NADPH fluorescence decrease slope, 10 min; at 10 µM; stronger effect = lower value.
The target of test [7] is Alpha-2C adrenergic receptor (Homo sapiens) (UniProt P18825). As to the kind of experiment: modulators of alpha2C/GIRK thallium flux, primary screen, cell-based, HEK293 alpha2C/GIRK1/2 (AID 624;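 active = fluorescence slope after compound addition differing from the mean of all screened samples at 99.7% confidence, in either direction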;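 also: slope of fluorescence ratio to pre-addition baseline per second over 15 to 24 s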). To be noted: thallium flux BTC fluorescence, at 10 µM, actives lie on both sides.
Test [8] can be described thus: inhibitors of larval lipid processing in zebrafish, primary screen, whole organism, PED6 fluorescence, gall bladder and intestine (AID 686;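 active = a full or partial loss of lipid-probe fluorescence in the fish gall bladder, intestine or both, judged by eye; inactive = no fluorescence loss, or compound toxic to the fish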;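 also: larvae 5 to 7 days old with five fish per well; signal comes from phospholipase A2 cleavage of quenched PED6 carried via bile; overnight exposure to compound and PED6 before scoring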). To be noted: Zebrafish larvae PED6 lipid processing, fluorescence scoring; screened at 20 µM (by protocol).
Test [9] in a line: inhibitors of Chlamydomonas gravitaxis, primary screen, whole organism, Chlamydomonas reinhardtii, WT vs cilia-less mutant, absorbance, 96-well (AID 463189).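 Also: 0% = wild type cc124 cells in DMSO and 100% = ciliumless bld1 mutant cells.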 To be noted: OD600 absorbance, 2 days, at 10 µM, stronger effect = higher value.
Test [10] is described as follows: inhibitors of Sendai virus-induced IRF3 signaling, primary screen, TLR/RLR signaling modifier project, cell-based, Sendai virus stimulus, luciferase, 10K MLSCN set (AID 602276;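 active = inhibition at or above 50% at 10 µM; inactive = inhibition below 50%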;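 also: firefly luciferase from ISG56 promoter only with Renilla not read in this screen; 0% = Sendai virus plus DMSO and 100% = medium plus DMSO without virus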). To be noted: HEK293 RL24 IRF3 luciferase reporter, at 10 µM, stronger effect = higher value. On the technique in general: In a reporter assay the amount or activity of a reporter protein is the signal.

Test [11] can be described thus: inhibitors of poly I:C-induced TLR3 signaling, primary screen, cell-based, poly I:C stimulus, luciferase, 10K MLSCN set (AID 602277;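 active = inhibition of the reporter signal at or above 50%; inactive = inhibition below 50%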). To be noted: HEK293-TLR3 RL24 IRF3 luciferase reporter, at 10 µM, stronger effect = higher value.
Test [12] addresses Muscarinic acetylcholine receptor M4 (Homo sapiens) (UniProt P08173). Nature of the test: compounds altering M4/GIRK thallium flux, either direction, primary screen, M4 allosteric agonist project, cell-based, HEK293 M4/GIRK, BTC-AM (AID 625;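 active = fluorescence slope after compound addition differing from the mean of all tested samples at 99.7% confidence, mostly higher but some lower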;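 also: thallium influx through GIRK channels coupled to M4 in HEK293 cells with BTC-AM dye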). To be noted: at 10 µM, actives lie on both sides.
Where [13] appears, read: measured here: cell density z-score.
[14] abbreviates: measured here: nuclear c-Myc green intensity z-score.
The mark [15] stands for this setting: measured here: nuclear pErk red intensity z-score, stronger effect = higher value.

Values joined by “and” are separate entries in the source; they are usually repeats but may differ in a detail not shown here. Identical values can stand only once. Active and inactive are the calls of the source.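 The calls were made as follows, unless noted: active = inhibition at or above 50% relative to wild type and mutant plate controls; inactive = inhibition below 50%.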

Sequence of Voltage-gated potassium channel subunit beta-2 (Rattus norvegicus) (P62483 whole entry, looked up): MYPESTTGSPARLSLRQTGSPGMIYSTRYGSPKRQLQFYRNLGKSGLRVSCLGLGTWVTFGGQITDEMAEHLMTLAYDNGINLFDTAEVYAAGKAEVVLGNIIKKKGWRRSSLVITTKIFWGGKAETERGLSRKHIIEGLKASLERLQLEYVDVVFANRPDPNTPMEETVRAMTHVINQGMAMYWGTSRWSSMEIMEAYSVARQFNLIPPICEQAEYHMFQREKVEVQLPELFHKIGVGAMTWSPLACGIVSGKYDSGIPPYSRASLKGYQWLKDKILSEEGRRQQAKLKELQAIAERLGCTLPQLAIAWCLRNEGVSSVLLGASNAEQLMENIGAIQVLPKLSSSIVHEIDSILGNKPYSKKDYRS
Sequence of Dual specificity protein phosphatase 6 (Homo sapiens) (Q16828 whole entry, looked up): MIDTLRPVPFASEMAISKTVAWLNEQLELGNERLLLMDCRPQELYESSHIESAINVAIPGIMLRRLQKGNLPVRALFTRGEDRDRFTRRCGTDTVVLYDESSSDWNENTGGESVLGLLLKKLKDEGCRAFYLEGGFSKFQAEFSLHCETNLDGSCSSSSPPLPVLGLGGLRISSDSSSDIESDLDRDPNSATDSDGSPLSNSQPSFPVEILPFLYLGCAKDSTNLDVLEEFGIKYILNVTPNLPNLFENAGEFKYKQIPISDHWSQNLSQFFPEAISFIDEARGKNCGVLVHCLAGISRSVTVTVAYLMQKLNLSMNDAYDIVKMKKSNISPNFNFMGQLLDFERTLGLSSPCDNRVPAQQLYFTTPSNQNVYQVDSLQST
Sequence of Alpha-2C adrenergic receptor (Homo sapiens) (P18825 whole entry, looked up): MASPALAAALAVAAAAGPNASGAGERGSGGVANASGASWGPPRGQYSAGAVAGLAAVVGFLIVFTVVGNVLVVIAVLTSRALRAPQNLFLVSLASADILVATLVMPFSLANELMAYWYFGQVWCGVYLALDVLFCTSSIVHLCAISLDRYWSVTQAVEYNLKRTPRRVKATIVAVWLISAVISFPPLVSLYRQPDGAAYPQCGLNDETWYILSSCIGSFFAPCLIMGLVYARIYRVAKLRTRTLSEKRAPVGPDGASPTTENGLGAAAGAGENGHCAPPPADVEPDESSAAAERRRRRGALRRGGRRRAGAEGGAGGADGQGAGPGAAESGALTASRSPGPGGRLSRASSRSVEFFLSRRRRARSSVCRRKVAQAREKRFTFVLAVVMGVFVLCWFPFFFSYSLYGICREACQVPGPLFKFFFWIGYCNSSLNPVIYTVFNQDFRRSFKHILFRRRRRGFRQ
Sequence of Muscarinic acetylcholine receptor M4 (Homo sapiens) (P08173 whole entry, looked up): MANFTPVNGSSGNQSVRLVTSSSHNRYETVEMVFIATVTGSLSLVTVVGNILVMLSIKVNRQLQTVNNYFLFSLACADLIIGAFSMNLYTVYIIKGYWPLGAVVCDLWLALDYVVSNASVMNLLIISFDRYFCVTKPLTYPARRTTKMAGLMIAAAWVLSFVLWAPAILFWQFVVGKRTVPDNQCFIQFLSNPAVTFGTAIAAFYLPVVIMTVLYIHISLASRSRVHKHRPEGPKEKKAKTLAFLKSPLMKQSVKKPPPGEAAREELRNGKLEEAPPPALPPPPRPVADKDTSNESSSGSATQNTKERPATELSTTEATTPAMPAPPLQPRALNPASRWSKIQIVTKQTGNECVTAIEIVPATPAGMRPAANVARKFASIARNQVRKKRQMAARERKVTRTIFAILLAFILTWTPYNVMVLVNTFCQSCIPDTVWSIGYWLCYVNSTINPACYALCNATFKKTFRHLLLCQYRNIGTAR

Consider `Cc1ncc([N+](=O)[O-])n1CCO`, for which, in [1], the inhibition of aggregation is 7.7% (inactive). The results for the nuclei count in test [1] and in [2] were 76.5% and 110%, respectively. For the same compound, the inhibition was -67% (inactive) in test [2]; -5.24% (inactive) in [4]; 1.99% (inactive) in [9]; 8% (inactive) in [10]; 25.4% (inactive) in [11]. In addition, the z-score is 0.289 in test [3] (setting [13]), -1.84 in [3] (setting [14]) and 1.07 in test [3] (setting [15]). In addition, the fluorescence slope in test [5] was -0.491 (inactive). The NADPH fluorescence slope in [6] was -8.5e-05 (inactive). For the same compound, in test [7], the slope was 0.00488 (inactive). The compound was classed as inactive in test [8].
As for `CCOC(=O)c1cc2c(=O)n3cccc(C)c3nc2n(CCc2ccccc2)c1=N`, in [1], the inhibition of aggregation was -9% (inactive). The nuclei count in [1] stood at 86.6%; in test [2], 116%. The inhibition in test [2] was -145% (inactive); in test [4], -16.8% (inactive); in test [9], 150% (active); in test [10], 12% (inactive); in test [11] it was 28.5% (inactive). Also, the z-score was -0.746 in test [3] (setting [13]), 0.0077 in test [3] (setting [14]) and 0.78 in test [3] (setting [15]). Also, the figures for the fluorescence slope in test [5] and in test [12] were -0.42 (inactive) and 0.00314 (inactive), respectively. In test [6], the NADPH fluorescence slope is -2e-05 (inactive). Moreover, the compound was called inactive in test [8].
With `CN(C)CCCN1c2ccccc2Sc2ccc(C(F)(F)F)cc21`, the inhibition of aggregation in test [1] was 12.5% (inactive). Moreover, the figures for the nuclei count in test [1] and in [2] were 99.9% and 95.5%, respectively. Besides, the inhibition is -14.6% (inactive) in [2]; 13.3% (inactive) in test [4]; 81.9% (active) and 163% (active) in test [9]; 18% (inactive) in test [10]; 38.3% (inactive) in test [11]. Moreover, the z-score in test [3] (setting [13]) was -0.783; in [3] (setting [14]), 0.801; in test [3] (setting [15]), -0.407. Also, in test [5], the fluorescence slope was -0.487 (inactive). In test [6], the NADPH fluorescence slope was -8.7e-05 (inactive). For the same compound, the slope in test [7] is 0.00341 (inactive). In test [8], the compound was called inactive.
On to `CN(C)C(=O)Oc1ccc[n+](C)c1`, for which the inhibition of aggregation in test [1] was -10% (inactive). Moreover, the figures for the nuclei count in test [1] and in test [2] were 104% and 132%, respectively. Also, the inhibition is -27% (inactive) in test [2]; 13.3% (inactive) in [4]; -1.87% (inactive) and 14.9% (inactive) in test [9]; 6.65% (inactive) in [10]; 26.9% (inactive) in test [11]. In addition, the figures for the z-score in test [3] (setting [13]), in test [3] (setting [14]) and in [3] (setting [15]) were -0.869, 0.159 and 0.378, respectively. Besides, the fluorescence slope in test [5] was -0.448 (inactive). In addition, in test [6], the NADPH fluorescence slope is -5.3e-05 (inactive). Also, in test [7], the slope was 0.005 (inactive). For the same compound, the outcome in [8] was inactive.
Consider `CNC(=O)Oc1ccc2c(c1)[C@]1(C)CCN(C)[C@@H]1N2C`, for which, in [1], the inhibition of aggregation was 21.6% (inactive). In addition, the nuclei count turned out to be 88.6% in test [1] and 104% in test [2]. Further, the inhibition is -22.9% (inactive) in [2]; -6.41% (inactive) in test [4]; -0.375% (inactive) and -9.03% (inactive) in [9]; 15.2% (inactive) in [10]; 36.1% (inactive) in test [11]. The values for the z-score in test [3] (setting [13]), in [3] (setting [14]) and in test [3] (setting [15]) were -2.43, -0.577 and -0.583, respectively. For the same compound, in test [5], the fluorescence slope was -0.435 (inactive). For the same compound, the NADPH fluorescence slope in test [6] is 1.7e-05 (inactive). Further, the slope in [7] was 0.00657 (inactive). Also, in test [8], the result was inactive.
In the case of `N[C@@H](Cc1cc(I)c(Oc2ccc(O)c(I)c2)c(I)c1)C(=O)O`, the inhibition of aggregation in test [1] is 2.4% (inactive). The nuclei count came out at 100% in test [1] and 107% in test [2]. Also, the inhibition in test [2] is -50.6% (inactive); in [4], 9.37% (inactive); in [9], 36.6% (inactive); in [10], 20.4% (inactive); in [11] it was 29.6% (inactive). In addition, the z-score in test [3] (setting [13]) was 1.52; in test [3] (setting [14]), -0.0364; in test [3] (setting [15]) it was -0.441. Also, the fluorescence slope in test [5] is -0.512 (inactive). Also, the NADPH fluorescence slope in [6] is -3.3e-05 (inactive). Besides, the slope in test [7] is 0.00387 (inactive). In test [8], the outcome was inactive.
For `Cc1cccc(N2CN=c3s/c(=C\c4ccncc4)c(=O)n3C2)c1`, in test [1], the inhibition of aggregation was 13.2% (inactive). Further, the nuclei count turned out to be 99.6% in [1] and 121% in test [2]. Also, the inhibition in [2] is -56.6% (inactive); in test [4], -10.5% (inactive); in test [9] it was 22.1% (inactive); in test [10] it was 10.3% (inactive); in test [11], -3.47% (inactive). For the same compound, the z-score in test [3] (setting [13]) is -0.505; in test [3] (setting [14]) it was -1.69; in test [3] (setting [15]), 1.18. In addition, the fluorescence slope in test [5] is -0.334 (inactive). In [6], the NADPH fluorescence slope is 5.8e-06 (inactive). In addition, the slope in [7] was 0.00412 (inactive). Further, in test [8], the result was inactive.
`C[C@H]1C[C@H]2[C@@H]3CCC4=CC(=O)C=C[C@]4(C)[C@@]3(Cl)[C@@H](O)C[C@]2(C)[C@@]1(O)C(=O)CO`: the inhibition of aggregation in test [1] was -11.8% (inactive). Besides, the nuclei count in test [1] came out at 69.5%; in [2], 113%. Also, the inhibition in test [2] was -5.2% (inactive); in [4], -4.44% (inactive); in test [9] it was -5.54% (inactive); in test [10], 8.02% (inactive); in [11] it was 22.6% (inactive). Also, the z-score in test [3] (setting [13]) was 0.584; in test [3] (setting [14]), -0.957; in [3] (setting [15]) it was -0.321. The fluorescence slope in [5] is -0.496 (inactive). Moreover, the NADPH fluorescence slope in test [6] was -7.9e-05 (inactive). The slope in test [7] was 0.00488 (inactive). Moreover, the compound was classed as inactive in [8].
As for `NS(=O)(=O)c1cc2c(cc1Cl)NCNS2(=O)=O`, the inhibition of aggregation in [1] was -4.8% (inactive). Moreover, the nuclei count is 107% in test [1] and 102% in [2]. Moreover, the inhibition in [2] was -46.3% (inactive); in [4], -0.493% (inactive); in test [9] it was 0.566% (inactive) and -18.6% (inactive); in [10], 15.2% (inactive); in test [11], 40.7% (inactive). For the same compound, the z-score in test [3] (setting [13]) was -0.71; in test [3] (setting [14]), -0.153; in test [3] (setting [15]), -1.04. Besides, the fluorescence slope in test [5] was -0.428 (inactive). Further, the NADPH fluorescence slope in test [6] was 1.8e-05 (inactive). Also, the slope in test [7] was 0.00467 (inactive). In test [8], the compound was called inactive.
As for `Cc1cc(C(C)(C)C)c(O)c(C)c1CC1=NCCN1`, in [1], the inhibition of aggregation is 2.2% (inactive). The nuclei count in [1] was determined as 87.4%; in test [2], 134%. Also, the inhibition in test [2] is -50.7% (inactive); in test [4], -2.29% (inactive); in [9], 6.18% (inactive) and -2.62% (inactive); in test [10], 16.9% (inactive); in test [11], 24.3% (inactive). The z-score in [3] (setting [13]) is 0.182; in test [3] (setting [14]), 0.896; in [3] (setting [15]), -0.366. In addition, the fluorescence slope in [5] was -0.367 (inactive). In addition, in test [6], the NADPH fluorescence slope was -2.8e-05 (inactive). In test [7], the slope is 0.00482 (inactive). The outcome in test [8] was inactive.

The values above are taken from PubChem BioAssay.
